# An excerpt weighted towards active compounds, which were near 3.5% of everything screened.
# MITF primary – MITF inhibitors, primary screen, biochemical, AlphaScreen, human; 650,000 compounds, 0.91% hits; AlphaScreen MITF homodimerization, bead proximity signal; inhibition, % at 2.6 µM; in the data active means inhibition above about 50%;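 further: 0% = vehicle wells with protein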
# Target sequence (O75030 whole entry, looked up): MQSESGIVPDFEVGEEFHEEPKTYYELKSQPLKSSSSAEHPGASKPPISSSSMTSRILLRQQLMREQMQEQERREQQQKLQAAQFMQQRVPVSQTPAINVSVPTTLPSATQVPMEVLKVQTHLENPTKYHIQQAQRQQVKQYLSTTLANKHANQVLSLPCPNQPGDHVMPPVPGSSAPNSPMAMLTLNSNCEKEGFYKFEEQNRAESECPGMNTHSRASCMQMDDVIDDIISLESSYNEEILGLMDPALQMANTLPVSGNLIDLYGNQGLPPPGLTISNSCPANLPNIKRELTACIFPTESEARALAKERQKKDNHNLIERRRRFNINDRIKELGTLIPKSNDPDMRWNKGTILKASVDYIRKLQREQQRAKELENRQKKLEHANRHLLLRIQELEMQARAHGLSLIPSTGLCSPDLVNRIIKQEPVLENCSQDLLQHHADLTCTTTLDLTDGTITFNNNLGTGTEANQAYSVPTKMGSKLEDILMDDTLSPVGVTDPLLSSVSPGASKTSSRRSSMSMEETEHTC
# TEAD-YAP block – TEAD-YAP interaction inhibition, primary screen, TEAD-YAP interaction inhibitor project, luminescence, HEK-TIYL cells; TEAD-Gal4/YAP UAS-luciferase luminescence; inhibition, % at 9.12 µM; 640,000 compounds, 1.4% hits; in the data active means inhibition above about 32%;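 further: 0% = median of test compound wells and 100% = reference inhibitor wells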
# FBW7 act – FBW7 E3 ligase activators, primary screen, biochemical, AlphaScreen, human; F-box/WD repeat-containing protein 7 (Homo sapiens), Q969H0; AlphaScreen FBW7–phospho-cyclin E peptide binding, activator screen; normalized activity (activation), % at 26.1 µM; 650,000 compounds, 0.13% hits; AID 1259310, 2017; in the data active means normalized activity above about 1.9%;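 further: purified mutant Fbw7 with reduced substrate affinity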
# GPR151 activ – activators of human GPR151, primary screen, cell-based, PathHunter beta-arrestin, luminescence; PathHunter beta-arrestin GPR151 cells; activation, % at 11.2 µM; 650,000 compounds, 1% hits; in the data active means activation above about 4.9%;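 further: 0% = median of compound wells and 100% = cells with positive control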
# GPR151 confirm – GPR151 activators, triplicate retest, confirmation, cell-based, PathHunter beta-arrestin, luminescence; 6,700 tested, under 10 active; GPR151 PathHunter beta-arrestin cells, 90 min; % of EA-reagent control over plate median; shares compounds with GPR151 activ; activation, % at 11.2 µM;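 active means mean percent activation across replicates above the confirmation screen cutoff of 4.91%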
# GPR119 counter – GPR119 activators in beta-arrestin cells, counter-screen for GPR151 activator project, cell-based, PathHunter beta-arrestin, luminescence, triplicate. shares compounds with GPR151 activ. 90 min; 0 = compound-well median, 100 = enzyme-acceptor control. activation, % at 11.2 µM. 6,700 compounds, 0.3% hits;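 active means mean percent activation in the counterscreen above 29.09%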;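 further: counterscreen on off-target GPR119 to flag nonselective hits from the GPR151 activator screen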
# Starred values were filed as active, the others as inactive; / = not tested or not shown; ! = not active in a repeat.
SMILES,MITF primary,TEAD-YAP block,FBW7 act,GPR151 activ,GPR151 confirm,GPR119 counter
CCNc1nc(NC2CCN(Cc3ccccc3)CC2)c2[nH]cnc2n1,9,2,0,1,/,/
CC(Oc1cccc(Cl)c1)C(=O)N/N=C/c1ccccc1O (stereo not given),5,8,0,6.6*,0,2
CCOC(=O)c1[nH]c(C)c(C(=O)N2CCCCCC2)c1C,20,-8,1,1,/,/
O=C(NCCc1ccccc1)C1CCN(C(=O)NCc2ccccc2)CC1,6,1,0,0,/,/
N#C/C(=C\c1ccc(Br)c([N+](=O)[O-])c1)c1nn(-c2ccccc2)c(N)c1C#N,7,7,0,4.9*,0,6
Clc1ccccc1/C=N/Nc1nncc(-c2ccccc2)n1,-6,-26,-1,6.2*,0,0
O=C(NCCN1CCCCC1)c1cccc(CN(C(=O)c2nc3ccc(-c4cn[nH]c4)cc3s2)C2CC2)c1,32,4,1,-1,/,/
O=C(NNc1ccccn1)Nc1ccc(Cl)cc1,-3,-8,0,6.5*,0,0
NC(=O)N/N=C/c1cc(Br)ccc1O,-3,-11,0,1,/,/
CC1CCCN(C(=O)c2cccc(Cl)c2)C1 (stereo not given),-3,-2,0,1,/,/
CC1(C)Cc2c(sc3nc(-c4cc5ccccc5o4)n(N)c(=O)c23)CO1,2,-12,0,6.4*,0,-2
CC(NC(=O)CC1S/C(=N/N=C/c2ccco2)NC1=O)C(=O)O (stereo not given),10,3,0,5.7*,-1,-3
CCCCC[C@H](O)/C=C/C1=C(CCCCCCC(=O)O)C(=O)CC1,3,-11,0,5.6*!,1,-4
Cc1cnc(Cl)nc1NCc1ccccc1,5,-10,0,5.6*,0,3
COC(=O)c1ccc(NC(=O)/C=C/c2ccccc2Cl)cc1,5,-5,1,6.1*,0,6
COCCNS(=O)(=O)c1ccc(Cl)c(C(F)(F)F)c1,3,5,0,8.8*,1,7
CCCCOC(=O)Cn1c(=O)c2c(nc(N3CCCCC3)n2C)n(C)c1=O,13,4,0,0,/,/
c1cc(CNc2nc3nonc3nc2NC2CC2)c2cc[nH]c2c1,10,-1,0,5.5*,0,8
O=C1C(Cl)=C(NCCO)C(=O)N1c1ccc(Cl)cc1,25,14,1,5.1*,0,4
Cc1c(N=Cc2ccccc2)cc([N+](=O)[O-])cc1[N+](=O)[O-],-4,5,0,5.3*,-1,-7
O=C(Nc1c2c(nn1-c1ccc(Cl)cc1)CSC2)c1ccc(Cl)cc1,8,-15,0,7.7*,-1,-13
Cc1ccc(C(=O)ON2C(=O)c3ccccc3C2=O)cc1C,10,-5,0,7.6*,0,15
CCOC(=O)c1ccc(NC(=S)Nc2ccsc2C(=O)OC)cc1,-2,-11,0,5.7*,0,-14
CC1(C)C(=O)NC2CCCCC2N1C(=O)CCl (stereo not given),10,9,1,5.3*,0,-2
COc1ccc(NC(=O)Cn2c(=O)oc3cc(S(=O)(=O)N4CCCC4)ccc32)cc1,5,14,0,5.0*,0,-2
SMILES,MITF primary,TEAD-YAP block,FBW7 act,GPR151 activ,GPR151 confirm,GPR119 counter
CC(C(O)c1ccc(O)cc1)N1CCC(Cc2ccccc2)CC1 (stereo not given),26,-3,0,10*!,2,10
COc1ccc2oc(-c3ccccc3)c(C(=O)O)c2c1,11,10,0,-2,/,/
CCOC(=O)N1CCC(Nc2nncc(-c3ccc(OC)cc3)n2)CC1,-3,11,0,10*,0,1
Cc1nnc2ccc(SCC(=O)NCc3csc(-c4cccs4)n3)nn12,-11,-27,-1,5.6*,1,16
CCOC(=O)C(=O)Nc1cc(OCC)c(NC(=O)c2ccccc2)cc1OCC,-5,9,0,0,/,/
CC(=O)Nc1ccc(CN2CCN(c3ccccn3)CC2)cc1,12,-2,0,0,/,/
Cc1ccc(CC(=O)O/N=C(\N)Cc2cccc3ccccc23)cc1,7,10,0,5.5*,0,-4
Cc1ccc(NC(=O)C2CCN(S(=O)(=O)c3ccc(Cl)s3)CC2)cc1,-17,2,0,5.9*,-1,-15
CCOC(=O)Cn1cnc2sc3c(c2c1=O)CCC(C)C3 (stereo not given),5,-1,0,1,/,/
Cc1ccccc1NC(=O)C(C)N(c1ccccc1)S(C)(=O)=O (stereo not given),-4,-9,0,0,/,/
COc1ccc(C(=O)N2CCN(CCNC(=O)C(=O)Nc3ccccc3)CC2)cc1,-15,-10,0,-1,/,/
O=C(Cn1cnc2ccccc21)N1CCC(Cn2cccn2)CC1,-7,12,0,-2,/,/
O=C(Cn1ncc2ccccc21)N1CCC(Cc2ccccc2)CC1,8,11,0,0,/,/
CC(C)(Sc1cc(C(C)(C)C)c(O)c(C(C)(C)C)c1)Sc1cc(C(C)(C)C)c(O)c(C(C)(C)C)c1,2,-3,0,11*!,0,4
CCC(CO)NCC(O)COc1ccccc1C(C)=O (stereo not given),-3,10,0,0,/,/
C=CCOc1ccccc1/C=N/NC(=O)c1cccc(I)c1,-7,-7,0,11*,0,1
CN(c1ccc(C(=O)NCC(O)c2ccccc2)cc1)S(=O)(=O)c1ccccc1 (stereo not given),14,-2,0,-1,/,/
Cc1ccc(-n2c3c(cc(C(=O)Nc4ccc(F)cc4)c2=O)C(=O)CCC3)cc1,12,0,0,5.5*,0,-3
CCCCCSc1nnc2c(n1)OC(/C=C/c1cccs1)N(C(C)=O)c1ccccc1-2 (stereo not given),0,-9,0,-1,/,/
Cc1cc(NC(=O)C2(c3cccs3)CCOCC2)ccc1Br,-1,0,0,0,/,/
CCC(=O)N=c1sc2cc(F)ccc2n1CC,10,-9,0,0,/,/
Cc1ccc(NC(=O)CSc2nc3ccccc3s2)cc1,6,6,0,0,/,/
O=C(c1cccnc1)N1CCN(Cc2ccc([N+](=O)[O-])cc2)CC1,-14,1,0,0,/,/
